# In the supplement of paper PMC6555819:
# Key:
# Assay in all cases: PBM binding z-score (relative to random genomic background probes); higher = stronger binding; sequences stand for … in GC…GCGATTGACAGCGTAGAATGAAGG
# [1] = test system: PPARg:RXRa DBDmut IVT, anti-RXR (DBD mutation: RXRa K156A/R161A, NR concentration 270 nM, RXRa partner concentration 90 nM)
# Procedure, shortened: (§1)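 On custom Agilent 4×180K arrays, double-stranded probes with 34-nt variable regions carried direct-repeat seeds, single-nucleotide variants, half-site ablations or random human genomic background. Ligand-free nuclear receptor dimers were applied for 1 h, and binding was read with antibodies against each partner (one per run). Binding z-scores come from regression-normalized fluorescence, with the random background probes as reference.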
# [2] = test system: PPARg:RXRa IVT, anti-PPARg (NR concentration 270 nM, RXRa partner concentration 90 nM)
# Procedure, shortened: as §1
# [3] = test system: PPARg DBDmut:RXRa IVT, anti-PPARg (DBD mutation: PPARg1 K132A/R137A, NR concentration 270 nM, RXRa partner concentration 90 nM)
# Procedure, shortened: as §1
# [4] = test system: PPARg DBDmut IVT, anti-PPARg (DBD mutation: PPARg1 K132A/R137A, NR concentration 270 nM)
# Procedure, shortened: as §1
# [5] = test system: PPARg homodimer (NR concentration 180 nM)
# Procedure, shortened: as §1
# [6] = test system: PXR:RXRa (NR concentration 270 nM, RXRa partner concentration 90 nM)
# Procedure, shortened: as §1
# [7] = test system: PXR homodimer (NR concentration 270 nM)
# Procedure, shortened: as §1
# [8] = test system: RARa:RXR (NR concentration 270 nM, RXRa partner concentration 90 nM)
# Procedure, shortened: as §1
# [9] = test system: RARa homodimer (NR concentration 270 nM)
# Procedure, shortened: as §1
# [10] = test system: RARb:RXRa (NR concentration 270 nM, RXRa partner concentration 90 nM)
# Procedure, shortened: as §1
Sequence,PBM binding z-score [1],PBM binding z-score [2],PBM binding z-score [3],PBM binding z-score [4],PBM binding z-score [5],PBM binding z-score [6],PBM binding z-score [7],PBM binding z-score [8],PBM binding z-score [9],PBM binding z-score [10]
ATCGTAAGGTCGTGAGGTGAGTATACAGAAAGGC,0.0684,1.65,1.19,1.05,1.4,2.22,0.545,3.29,0.99,3.11
ATATGTAGGTTAGCTGGAGTCATTCAGACTAGGC,6.03,6.03,1.63,1.57,0.988,0.231,-0.186,0.556,0.257,0.61
CCTAGTGGGTCAGGAGGTCACACACCGGATATGA,5.23,7.22,0.727,0.445,3.37,4.62,0.774,5.66,1.06,4.42
TAGCCTAGGTCATTGGACCAGTATAGTACGCATC,1.74,3.17,0.686,-0.0362,1.31,1.66,-0.324,2.35,-0.143,3.65
TTACCAAGGTTAAAGGTCGTTGATGCACGCCTTG,2.09,4.53,0.805,0.292,2.41,5.16,0.943,6.63,0.588,3.68
ATCGAAAGGTCGTGACGTGAGTATACAGAAAGGC,-0.00761,1.68,1.56,0.662,1.61,2.98,0.0582,3.7,0.369,3.74
ATCTCTAGGTGAAAGTTCAGTGAATCCCGAGGAT,5.35,6.32,1.5,0.994,1.52,2.87,1.57,2.87,0.586,3
TATCCTAGGTCAGATCGGGCCAGTATACGCTATA,2.51,3.41,1.32,1.4,1.11,1.82,0.14,1.8,0.0561,3.33
ATCGAAAGGTCGACGAGGTGAGAATACACCGTTT,0.716,2.39,0.449,1.17,2.15,3.29,0.612,4.11,0.753,4.1
CCTACTGGGCCGAGGTCATTGATCAGTCAAAGCA,1.55,2.71,-0.758,-1.27,2.05,4.62,2.49,4.33,-0.11,3.19
TCTCGGAGGACACGAAGGTCAGCGCTTTCCAGAG,1.48,1.41,-0.389,-0.884,2.23,2.49,0.985,3.06,0.313,3.95
ATATGTAGGTTAAGGGTCATGCAGGTTGGTTCGC,7.69,7.88,4.88,2.56,5.05,5.37,2.16,6.47,2.37,3.73
ACTTGGAGGACAAAGGTCAGAGCTACGCCAGTGA,2.6,5.22,1.39,1.18,4.64,4.33,0.449,5.83,2.6,4.72
CCGACTGGGGCAACGGTTACCATACTCAGTACGA,3.8,3.87,-0.196,-0.486,0.34,-0.591,-0.155,-0.576,-0.579,0.784
CCTGCTAGGACAATGGTCAGCTAAAGCAGCTCGC,0.194,-0.56,-1.25,-2.24,-1.14,-0.961,-0.715,-0.928,-0.846,0.219
GATACACGGTCAAGGCCAGAGTACGCGTATTGAT,0.208,0.594,-0.0876,-0.79,-0.507,0.00631,-0.314,-0.159,-0.63,2.67
CATACAGGGTAAGCTAGGCCAGAGTAGGGACGGC,0.432,0.87,-0.00431,-0.34,-0.902,-0.7,-0.446,-0.142,0.0109,0.588
ATATGTAGGTTATCGGGTCATTCATTTTGCGCAT,7.75,7.84,5.27,4.21,4.1,3.39,1.23,3.75,2.1,2.43
CCTACTGGGCCAAAGGACATTGATTCCAATGCTC,4.14,4.09,-0.131,-0.115,0.47,-0.488,-0.554,-0.324,-0.235,0.93
CAAACTAGGTCAAGGGGTCAAAGTCCGCTTCCCG,8.13,8.72,0.711,1.52,6.55,6.31,1.78,7.88,1.67,5.46
TTACCAAGGTGACCTGAGGTCGTTGATCCAACTC,1.69,2.92,0.109,-0.145,1.47,5.57,1.38,3.89,-0.101,2.5
ATCGAAACGTCGTGAGGTGAGTATACAGAAAGGC,-0.959,0.149,1.07,-0.047,-0.199,-0.306,-0.433,0.0512,-0.494,-0.0846
CAAAGTAGGTCAAGGTCAAAGTCGGTTTGTGCCA,8.64,9.04,5.79,3.56,4.77,5.48,2.55,5.94,2.15,5.07
AGAATGAGGTTAAGATTAGGGAAACAGAATACAT,2.37,2.53,0.926,1.13,1.38,1.24,0.222,2.11,1.36,1.91
